Data taken from PubChem BioAssay (Tox21).
Inconclusive results are not listed. Activity calls are given as the source filed them. Unless noted, calls come from the whole dose curve; as a rule, active = well fitted curve in the direction sought with a large enough effect in the repeat runs; inconclusive = weak or mixed curves; inactive = no such curve, though single readings can be large; an effect the other way counts as inactive or inconclusive.

How the values were obtained:
[1] = target: Progesterone receptor (Homo sapiens) (UniProt P06401); assay: qHTS assay to identify small molecule antagonists of the progesterone receptor (PR) signaling pathway (AID 1346795; active = well fitted inhibition curve with a large enough effect in the signal ratio in the repeat runs, not every such curve was filed as active; the % refers to the signal ratio; note: potency is the fitted concentration of half-maximal effect)
Progesterone receptor (Homo sapiens), sequence (P06401 whole entry, looked up): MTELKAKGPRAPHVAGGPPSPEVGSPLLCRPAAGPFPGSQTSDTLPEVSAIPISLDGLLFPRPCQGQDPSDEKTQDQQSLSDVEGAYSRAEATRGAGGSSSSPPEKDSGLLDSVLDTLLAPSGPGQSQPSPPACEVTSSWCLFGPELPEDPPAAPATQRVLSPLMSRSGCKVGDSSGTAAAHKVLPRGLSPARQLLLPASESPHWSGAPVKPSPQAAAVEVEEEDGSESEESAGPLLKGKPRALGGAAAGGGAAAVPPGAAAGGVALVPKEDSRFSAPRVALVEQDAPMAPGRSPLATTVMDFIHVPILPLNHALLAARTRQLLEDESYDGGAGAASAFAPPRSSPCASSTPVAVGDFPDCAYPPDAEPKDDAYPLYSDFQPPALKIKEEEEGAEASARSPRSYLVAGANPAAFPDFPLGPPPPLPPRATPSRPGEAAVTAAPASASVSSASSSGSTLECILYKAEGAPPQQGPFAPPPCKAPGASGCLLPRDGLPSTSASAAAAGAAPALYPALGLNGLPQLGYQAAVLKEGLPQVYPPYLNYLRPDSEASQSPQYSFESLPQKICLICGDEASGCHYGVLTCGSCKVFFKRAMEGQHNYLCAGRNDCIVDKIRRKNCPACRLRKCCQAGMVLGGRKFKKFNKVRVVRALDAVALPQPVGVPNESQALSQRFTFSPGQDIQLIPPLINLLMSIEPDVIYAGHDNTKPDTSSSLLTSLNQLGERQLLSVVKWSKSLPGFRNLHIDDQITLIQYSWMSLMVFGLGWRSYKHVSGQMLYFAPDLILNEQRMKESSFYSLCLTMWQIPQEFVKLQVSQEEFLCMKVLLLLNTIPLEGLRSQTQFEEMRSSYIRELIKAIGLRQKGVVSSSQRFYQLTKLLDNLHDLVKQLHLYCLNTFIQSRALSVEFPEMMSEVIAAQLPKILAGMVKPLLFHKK
Summary of the method: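 Antagonist mode with agonist R5020 at 1 nM final and 16 hr incubation at 37C. Reporter was beta-lactamase driven by UAS in HEK293T (PR-UAS-bla), 2% charcoal-stripped serum; signal from LiveBLAzer FRET substrate, 2 hr at room temperature.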

[2] = qHTS assay to identify small molecule antagonists of the progesterone receptor (PR) signaling pathway - cell viability counter screen (AID 1346798); note: nearly all actives have a fitted effect of over 50% in size; note: potency is the fitted concentration of half-maximal effect
Summary of the method: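 Cytotoxicity read as CellTiter-Glo luminescence (30 min, room temperature) in the same wells as the beta-lactamase readout. HEK293T PR-UAS-bla cells in charcoal-stripped 2% FBS received compound and R5020, then 16 h at 37C, 5% CO2.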

[3] = qHTS assay to identify small molecule agonists of the progesterone receptor (PR) signaling pathway - cell viability counter screen (AID 1346799; calls by dose curve; note: potency is the fitted concentration of half-maximal effect; nearly all actives have a fitted effect of over 45% in size)
Summary of the method: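 Cytotoxicity measured by CellTiter-Glo luminescence (30 min, RT) in the same wells as the PR beta-lactamase agonist read. Those HEK293T cells had 16 h compound treatment at 37 C in 2% charcoal-stripped FBS medium.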

[4] = qHTS assay to identify small molecule agonists of the TGF-beta/Smad signaling pathway - cell viability counter screen (AID 1346829); note: top concentration of the series differs between compounds; % is set by controls: 0 for no effect and ±100 for the full control effect; nearly all actives have a fitted effect of over 45% in size
Summary of the method: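 Compound-treated SBE-bla HEK 293T cells (5 hr, 37 C) were assessed for viability with CellTiter-Glo in parallel with the reporter read.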

[5] = qHTS assay to identify small molecule agonists of the TGF-beta/Smad signaling pathway (AID 1346859; active = well fitted activation curve with a large enough effect in the signal ratio in the repeat runs, not every such curve was filed as active; the % refers to the signal ratio; note: series mostly up to about 77 µM; % is set by controls: 0 for no effect and ±100 for the full control effect)
Summary of the method: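 Fluorescence (ex 405 nm; em 460 and 530 nm) was read 2 h after LiveBLAzer FRET substrate at RT. The preceding compound treatment of overnight-plated SBE-bla HEK293T cells lasted 5 h at 37 C.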

[6] = target: Thyrotropin-releasing hormone receptor (Homo sapiens) (UniProt P34981); assay: qHTS assay to identify small molecule antagonists of the thyrotropin-releasing hormone receptor (TRHR) signaling pathway (AID 1346877; active = well fitted inhibition curve with a large enough effect in the repeat runs, not every such curve was filed as active; note: series mostly up to about 51 µM; % is set by controls: 0 for no effect and ±100 for the full control effect)
Thyrotropin-releasing hormone receptor (Homo sapiens), sequence (P34981 whole entry, looked up): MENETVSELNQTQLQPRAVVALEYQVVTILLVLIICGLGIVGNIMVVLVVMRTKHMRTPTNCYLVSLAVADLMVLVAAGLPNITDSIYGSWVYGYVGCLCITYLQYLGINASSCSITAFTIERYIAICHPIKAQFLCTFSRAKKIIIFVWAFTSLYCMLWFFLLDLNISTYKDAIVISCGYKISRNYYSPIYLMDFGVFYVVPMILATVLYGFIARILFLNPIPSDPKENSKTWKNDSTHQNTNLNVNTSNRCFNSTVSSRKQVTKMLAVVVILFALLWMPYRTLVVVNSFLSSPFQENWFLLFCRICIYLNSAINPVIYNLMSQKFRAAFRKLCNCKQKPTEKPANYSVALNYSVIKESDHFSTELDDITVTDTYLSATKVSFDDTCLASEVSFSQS
Summary of the method: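 Intracellular calcium fluorescence, read kinetically every second over 3 min, reports TRH-evoked signalling in HEK293 cells carrying TRHR. Test compounds were added 5 min ahead of a 1 nM TRH challenge.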

[7] = Human pregnane X receptor (PXR) small molecule agonists, qHTS cell viability counter screen (AID 1346977); note: nearly all actives have a fitted effect of over 50% in size; note: potency is the fitted concentration of half-maximal effect
Summary of the method: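 Same-well viability read: CellTiter-Fluor added after 23 hr compound exposure, fluorescence measured 1 hr later. Cells were PXR-Luc HepG2 seeded at 2,000/well in 5% charcoal-stripped FBS medium, rested 5 hr before dosing at 37 C.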

[8] = Caspase-3/7 induction in HepG2 cells by small molecules, qHTS assay (AID 1346978); note: nearly all actives have a fitted effect of over 15% in size; note: potency is the fitted concentration of half-maximal effect
Summary of the method: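 Caspase-3/7 induction was measured by Caspase-Glo 3/7 luminescence (30 min, room temperature) after a 17 hr compound exposure of wild-type HepG2 cells seeded at 2,000 per well and pre-incubated 5 hr.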

[9] = Caspase-3/7 induction in CHO-K1 cells by small molecules, qHTS cell viability counter screen (AID 1346979); note: nearly all actives have a fitted effect of over 35% in size; note: potency is the fitted concentration of half-maximal effect
Summary of the method: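 Cytotoxicity counter screen: CellTiter-Fluor added to compound-treated wild-type CHO-K1 cells at 16 h (37C, 5% CO2), fluorescence measured 1 h later; same wells as caspase-3/7 measurement.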

[10] = target: Nuclear receptor subfamily 1 group I member 2 (Homo sapiens) (UniProt O75469); assay: Human pregnane X receptor (PXR) small molecule agonists, qHTS assay (AID 1346982); note: nearly all actives have a fitted effect of over 35% in size; note: potency is the fitted concentration of half-maximal effect; for activation: % is set by controls: 0 for no effect and ±100 for the full control effect
Nuclear receptor subfamily 1 group I member 2 (Homo sapiens), sequence (O75469 whole entry, looked up): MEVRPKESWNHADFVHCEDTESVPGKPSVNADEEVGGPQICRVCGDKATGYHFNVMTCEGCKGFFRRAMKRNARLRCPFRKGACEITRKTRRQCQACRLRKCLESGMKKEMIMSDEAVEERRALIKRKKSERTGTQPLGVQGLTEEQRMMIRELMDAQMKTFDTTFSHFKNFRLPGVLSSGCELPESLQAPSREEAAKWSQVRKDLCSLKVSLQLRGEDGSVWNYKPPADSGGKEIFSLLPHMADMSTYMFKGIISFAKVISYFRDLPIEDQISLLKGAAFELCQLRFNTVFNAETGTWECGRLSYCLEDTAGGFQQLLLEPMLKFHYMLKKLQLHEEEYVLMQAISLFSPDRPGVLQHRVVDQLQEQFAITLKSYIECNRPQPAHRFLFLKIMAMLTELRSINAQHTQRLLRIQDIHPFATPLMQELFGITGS
Summary of the method: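 Luciferase signal from ONE-Glo (30 min, room temperature) measured activation of hPXR-driven CYP3A4 reporter expression in PXR-Luc HepG2 cells treated with compounds for 24 hr at 37 C.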

[11] = target: Nuclear receptor subfamily 1 group I member 2 (Homo sapiens) (UniProt O75469); assay: Human pregnane X receptor (PXR) activation by small molecules, qHTS assay (AID 1346985); note: % is set by controls: 0 for no effect and ±100 for the full control effect; nearly all actives have a fitted effect of over 40% in size
Summary of the method: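 DPX-2 cells (HepG2 co-transfected with a PXR response element and a CYP3A4-promoter luciferase construct) were seeded at 2,000 per well, rested 5 hr at 37C, then exposed to DMSO-dissolved compounds for 24 hr. Activation was read as luciferase luminescence.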

[12] = target: Cytochrome P450 2C9 (Homo sapiens) (UniProt P11712); assay: Cytochrome P450 Family 2 Subfamily C Member 9 (CYP2C9) small molecule antagonists: luciferase reporter qHTS assay (AID 1671198); note: series mostly up to about 120 µM; % is set by controls: 0 for no effect and ±100 for the full control effect; nearly all actives have a fitted effect of over 50% in size
Cytochrome P450 2C9 (Homo sapiens), sequence (P11712 whole entry, looked up): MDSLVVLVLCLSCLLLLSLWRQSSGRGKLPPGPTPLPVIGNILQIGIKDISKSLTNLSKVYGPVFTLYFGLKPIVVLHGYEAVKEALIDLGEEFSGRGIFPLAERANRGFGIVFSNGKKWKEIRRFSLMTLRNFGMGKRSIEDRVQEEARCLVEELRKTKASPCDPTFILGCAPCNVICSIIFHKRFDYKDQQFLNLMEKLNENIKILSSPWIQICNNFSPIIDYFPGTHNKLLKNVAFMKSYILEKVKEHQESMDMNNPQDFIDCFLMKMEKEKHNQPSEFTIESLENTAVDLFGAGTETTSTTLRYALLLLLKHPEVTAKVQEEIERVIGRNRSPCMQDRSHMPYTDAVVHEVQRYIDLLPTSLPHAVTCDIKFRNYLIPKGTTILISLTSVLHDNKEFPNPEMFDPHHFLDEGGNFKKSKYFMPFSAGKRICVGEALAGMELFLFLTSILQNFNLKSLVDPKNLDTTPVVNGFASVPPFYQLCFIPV
Summary of the method: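 Enzyme-substrate mix preincubated with compound 10 min at room temperature; reaction started with NADPH regeneration solution, 1 h 37C. Luminescent luciferin product read after 20 min detection reagent.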

[13] = qHTS assay to identify small molecule antagonists of the TGF-beta/Smad signaling pathway - cell viability counter screen (AID 1346824); note: % is set by controls: 0 for no effect and ±100 for the full control effect; nearly all actives have a fitted effect of over 50% in size
Summary of the method: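 Cytotoxicity counter-screen run in the same wells as the beta-lactamase Smad reporter read: CellTiter-Glo luminescence after 30 min at room temperature. HEK 293T SBE-bla cells had 5 hr compound exposure at 37 C with TGF-beta1 (0.25 ng/mL stock).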

[14] = Caspase-3/7 induction in CHO-K1 cells by small molecules, qHTS assay (AID 1346980); note: % is set by controls: 0 for no effect and ±100 for the full control effect; nearly all actives have a fitted effect of over 15% in size
Summary of the method: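 Luminescent Caspase-Glo 3/7 read (30min, room temperature) quantified apoptosis induction. Cells were wild-type CHO-K1, treated with compound for 17hr at 37 C and 5% CO2.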

[15] = Caspase-3/7 induction in HepG2 cells by small molecules, qHTS cell viability counter screen (AID 1346981); note: nearly all actives have a fitted effect of over 30% in size; note: potency is the fitted concentration of half-maximal effect
Summary of the method: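 HepG2, WT, 2,000 cells/well; 5 hr pre-incubation 37 C/5% CO2; compound pin-transferred from DMSO; 16 hr exposure; CellTiter-Fluor, 1 hr; fluorescence read.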

[16] = target: Cytochrome P450 2D6 (Homo sapiens) (UniProt P10635); assay: Cytochrome P450 Family 2 Subfamily D Member 6 (CYP2D6) small molecule antagonists: luciferase reporter qHTS assay (AID 1671196)
Cytochrome P450 2D6 (Homo sapiens), sequence (P10635 whole entry, looked up): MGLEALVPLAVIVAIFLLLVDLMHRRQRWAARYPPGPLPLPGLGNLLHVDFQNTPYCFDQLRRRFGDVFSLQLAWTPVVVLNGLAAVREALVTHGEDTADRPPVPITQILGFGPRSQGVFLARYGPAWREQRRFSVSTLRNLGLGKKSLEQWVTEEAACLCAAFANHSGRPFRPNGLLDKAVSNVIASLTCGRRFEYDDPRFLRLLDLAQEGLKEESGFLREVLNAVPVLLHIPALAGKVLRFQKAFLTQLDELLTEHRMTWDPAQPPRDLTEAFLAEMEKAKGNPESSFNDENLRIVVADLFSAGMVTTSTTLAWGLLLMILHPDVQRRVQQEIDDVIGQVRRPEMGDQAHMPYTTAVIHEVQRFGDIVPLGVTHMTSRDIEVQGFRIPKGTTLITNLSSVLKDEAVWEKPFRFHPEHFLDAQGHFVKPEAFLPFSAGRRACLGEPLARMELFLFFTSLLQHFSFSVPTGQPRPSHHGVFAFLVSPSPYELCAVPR
Summary of the method: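 Read-out is luminescence from luciferin formed by CYP2D6 turnover of a proluciferin substrate, recorded as relative luminescence units. Reactions ran 1 h at room temperature after NADPH regeneration solution was added.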

[17] = target: Cytochrome P450 2C19 (Homo sapiens) (UniProt P33261); assay: Cytochrome P450 Family 2 Subfamily C Member 19 (CYP2C19) small molecule antagonists: luciferase reporter qHTS assay (AID 1671197); note: series mostly up to about 120 µM; % is set by controls: 0 for no effect and ±100 for the full control effect; nearly all actives have a fitted effect of over 65% in size
Cytochrome P450 2C19 (Homo sapiens), sequence (P33261 whole entry, looked up): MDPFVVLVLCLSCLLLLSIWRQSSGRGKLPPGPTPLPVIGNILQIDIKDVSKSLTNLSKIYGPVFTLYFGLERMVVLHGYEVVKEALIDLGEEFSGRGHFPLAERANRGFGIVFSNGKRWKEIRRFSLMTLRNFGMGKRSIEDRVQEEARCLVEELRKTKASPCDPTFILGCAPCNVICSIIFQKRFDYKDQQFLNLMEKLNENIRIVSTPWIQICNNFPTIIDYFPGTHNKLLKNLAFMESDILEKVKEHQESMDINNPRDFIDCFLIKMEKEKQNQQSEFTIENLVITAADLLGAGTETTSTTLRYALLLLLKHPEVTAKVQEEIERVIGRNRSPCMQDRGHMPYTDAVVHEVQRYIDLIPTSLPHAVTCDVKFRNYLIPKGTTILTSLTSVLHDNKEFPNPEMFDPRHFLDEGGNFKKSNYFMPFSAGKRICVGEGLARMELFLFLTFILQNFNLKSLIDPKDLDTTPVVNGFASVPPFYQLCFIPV
Summary of the method: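 P450-Glo CYP2C19 screening system; proluciferin substrate; DMSO compound stocks; 10 min RT preincubation; NADPH regeneration, 1 h at 37C; luciferin detection reagent, 20 min RT; luminescence as RLU.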

[18] = target: Thyrotropin-releasing hormone receptor (Homo sapiens) (UniProt P34981); assay: qHTS assay to identify small molecule agonists of the thyrotropin-releasing hormone receptor (TRHR) signaling pathway (AID 1346891; calls by dose curve; note: series mostly up to about 58 µM; % is set by controls: 0 for no effect and ±100 for the full control effect)
Summary of the method: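 Agonist-mode intracellular calcium readout: kinetic fluorescence over 3 min at 1 s intervals after compound addition to TRHR-HEK293 cells (18 h seeded, 2 h dye-loaded at 37 C). Fifteen concentrations, triplicates.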

[19] = target: Nuclear receptor subfamily 1 group I member 2 (Rattus norvegicus) (UniProt Q9R1A7); assay: Rat pregnane X receptor (rPXR) activation by small molecules, qHTS assay (AID 1346983); details: rPXR luciferase reporter cells, One-Glo luminescence, 24 h; max activation: active compounds read high; note: % is set by controls: 0 for no effect and ±100 for the full control effect; nearly all actives have a fitted effect of over 20% in size
Nuclear receptor subfamily 1 group I member 2 (Rattus norvegicus), sequence (Q9R1A7 whole entry, looked up): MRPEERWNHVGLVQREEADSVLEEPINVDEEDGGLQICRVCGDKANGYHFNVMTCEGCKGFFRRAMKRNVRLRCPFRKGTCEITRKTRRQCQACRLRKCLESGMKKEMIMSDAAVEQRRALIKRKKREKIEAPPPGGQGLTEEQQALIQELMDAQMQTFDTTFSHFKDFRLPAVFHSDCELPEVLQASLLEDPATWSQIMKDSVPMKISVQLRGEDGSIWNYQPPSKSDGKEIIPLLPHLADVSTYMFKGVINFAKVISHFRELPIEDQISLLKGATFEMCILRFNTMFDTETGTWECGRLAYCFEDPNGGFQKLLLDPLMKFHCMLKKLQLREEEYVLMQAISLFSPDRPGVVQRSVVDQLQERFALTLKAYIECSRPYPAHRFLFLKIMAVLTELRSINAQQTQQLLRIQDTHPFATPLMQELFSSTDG
Summary of the method: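 Luminescent readout (One-Glo luciferase, 30 min room temperature) followed 24 hr compound treatment at 37 C of rPXR cells plated 2,000 per well and preincubated 5hr; qHTS format with compounds delivered in DMSO.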

[20] = target: Nuclear receptor subfamily 1 group I member 2 (Homo sapiens) (UniProt O75469); assay: CYP3A4 induction through human pregnane X receptor (PXR) by small molecules, qHTS assay (AID 1346984); note: % is set by controls: 0 for no effect and ±100 for the full control effect; nearly all actives have a fitted effect of over 40% in size
Summary of the method: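 Luminescence readout: luciferase signal after One-Glo (30 min, room temperature), following 3 h at 37C with 3uM final Luciferin-IPA P450 substrate. Cells were DPX-2 (HepG2, PXR/CYP3A4-luc co-transfected) dosed for 24 h.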

O[C@@H](c1cc(C(F)(F)F)nc2c(C(F)(F)F)cccc12)[C@H]1CCCCN1
inactive: Potency [4] | Potency [5] | Potency [6] | Potency [10] | Potency [11] | Potency [12]
active: Potency [1] 23.7 µM | Potency [2] 26.6 µM | Potency [3] 26.6 µM | Potency [7] 26.6 µM | Potency [8] 26.6 µM | Potency [9] 26.6 µM

CCOB(OCC)OCC
inactive: Potency [1] | Potency [2] | Potency [13] | Potency [4] | Potency [5] | Potency [7] | Potency [8] | Potency [14] | Potency [15] | Potency [16] | Potency [17] | Potency [12]

CCOC(=O)CC(C)O (stereo not given)
inactive: Potency [1] | Potency [2] | Potency [13] | Potency [4] | Potency [5] | Potency [7] | Potency [8] | Potency [9] | Potency [14] | Potency [15] | Potency [16] | Potency [12]

COCC(=O)O[C@]1(CCN(C)CCCc2nc3ccccc3[nH]2)CCc2cc(F)ccc2[C@@H]1C(C)C
inactive: Potency [6] | Potency [18] | max activation [19] -19.6% | Potency [20] | Potency [11] | Potency [12]
active: Potency [1] 26.6 µM | Potency [2] 26.6 µM | Potency [3] 21.1 µM | Potency [7] 23.7 µM | Potency [8] 26.6 µM | Potency [9] 29.8 µM | Potency [15] 29.8 µM | Potency [10] 1.68 µM
